From PMC7862700, “An all-to-all approach to the identification of sequence-specific readers for epigenetic DNA modifications on cytosine”

Columns and labels:
Test in all cases: DAPPL (digital affinity profiling via proximity ligation, sequencing); 10 mM Tris-HCl pH 7.5, 50 mM NaCl, 1 mM DTT, 4% glycerol, room temperature, 30 min; GST-TFs on glutathione beads, 16-mer random dsDNA library, 0.1% formaldehyde crosslink after washing; high values mean tight binding
Conditions in all cases: protein: recombinant; tags: N-terminal GST; dsDNA, one strand shown
[1] = biological target: T1, FEV (Homo sapiens, UniProt Q99581 1-238)
T1 sequence: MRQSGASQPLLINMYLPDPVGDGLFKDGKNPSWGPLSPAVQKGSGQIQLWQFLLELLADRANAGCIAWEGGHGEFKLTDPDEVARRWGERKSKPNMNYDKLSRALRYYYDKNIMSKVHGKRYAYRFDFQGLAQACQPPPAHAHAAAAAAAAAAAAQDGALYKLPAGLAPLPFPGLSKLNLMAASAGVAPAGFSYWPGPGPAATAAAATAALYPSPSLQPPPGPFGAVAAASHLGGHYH
Summary of the method: (§1)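 In yeast, human transcription factors were expressed with a GST fusion, then pulled down on glutathione beads and given DNA barcodes. Pooled with a tag-only sample, they were exposed to 200 nmole of a 16-mer random double-stranded DNA library (Tris/NaCl/DTT/glycerol buffer, room temperature, 30 min), washed, crosslinked with 0.1% formaldehyde, proximity-ligated using BsaI/T4 ligase for 1 h at 37 °C, PCR-amplified and read on an Illumina NextSeq500. Each hexamer's frequency of reads for a factor, divided by the matching frequency for the tag-only sample, gives the binding signal.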

[2] = biological target: ETV5 (Homo sapiens, UniProt P41161 1-510)
Sequence of ETV5 (P41161 whole entry): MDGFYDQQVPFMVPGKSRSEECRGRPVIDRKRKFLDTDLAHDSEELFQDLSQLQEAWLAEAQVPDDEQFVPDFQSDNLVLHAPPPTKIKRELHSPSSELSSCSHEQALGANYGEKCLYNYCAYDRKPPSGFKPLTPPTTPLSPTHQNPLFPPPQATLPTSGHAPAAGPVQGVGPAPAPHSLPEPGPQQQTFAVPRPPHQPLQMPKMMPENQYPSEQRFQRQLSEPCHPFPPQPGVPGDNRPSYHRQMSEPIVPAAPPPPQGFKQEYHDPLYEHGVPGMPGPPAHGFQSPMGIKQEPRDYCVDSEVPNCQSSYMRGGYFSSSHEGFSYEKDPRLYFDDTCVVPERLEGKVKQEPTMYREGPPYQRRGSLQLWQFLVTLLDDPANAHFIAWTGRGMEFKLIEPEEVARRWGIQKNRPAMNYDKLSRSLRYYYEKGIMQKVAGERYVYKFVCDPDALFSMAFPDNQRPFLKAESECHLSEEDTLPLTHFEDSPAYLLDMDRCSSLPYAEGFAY
Summary of the method: as §1

[3] = biological target: T2, SPIC (Homo sapiens, UniProt Q8N5J4 1-248)
T2 sequence: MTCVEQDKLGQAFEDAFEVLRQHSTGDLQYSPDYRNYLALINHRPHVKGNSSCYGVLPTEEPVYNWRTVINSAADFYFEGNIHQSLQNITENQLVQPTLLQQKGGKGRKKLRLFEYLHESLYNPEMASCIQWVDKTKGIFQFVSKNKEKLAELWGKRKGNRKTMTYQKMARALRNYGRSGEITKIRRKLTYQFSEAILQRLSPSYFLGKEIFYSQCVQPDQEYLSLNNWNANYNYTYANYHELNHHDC
Summary of the method: as §1

[4] = biological target: ELF4 (Homo sapiens, UniProt Q99607 1-663)
Sequence of ELF4 (Q99607 whole entry): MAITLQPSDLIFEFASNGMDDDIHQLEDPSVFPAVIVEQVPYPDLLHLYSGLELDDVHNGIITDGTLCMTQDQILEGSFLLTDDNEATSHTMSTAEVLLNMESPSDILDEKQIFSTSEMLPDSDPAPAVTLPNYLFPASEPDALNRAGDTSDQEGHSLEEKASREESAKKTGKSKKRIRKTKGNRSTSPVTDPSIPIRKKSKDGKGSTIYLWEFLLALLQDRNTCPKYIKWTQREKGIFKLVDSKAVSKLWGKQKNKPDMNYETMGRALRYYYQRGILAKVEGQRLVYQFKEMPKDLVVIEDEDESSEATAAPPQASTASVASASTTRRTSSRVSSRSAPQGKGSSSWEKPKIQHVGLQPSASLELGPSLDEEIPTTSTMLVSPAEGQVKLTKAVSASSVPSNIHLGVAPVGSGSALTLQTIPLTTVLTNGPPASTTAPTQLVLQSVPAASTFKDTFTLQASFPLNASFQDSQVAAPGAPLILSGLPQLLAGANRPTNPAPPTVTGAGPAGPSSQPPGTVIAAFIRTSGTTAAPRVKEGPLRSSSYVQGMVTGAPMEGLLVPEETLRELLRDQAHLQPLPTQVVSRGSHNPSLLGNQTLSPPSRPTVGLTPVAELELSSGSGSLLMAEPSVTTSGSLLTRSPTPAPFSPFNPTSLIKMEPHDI
Summary of the method: as §1

[5] = biological target: T3, ELK4 (Homo sapiens, UniProt P28324-2 1-405)
T3 sequence: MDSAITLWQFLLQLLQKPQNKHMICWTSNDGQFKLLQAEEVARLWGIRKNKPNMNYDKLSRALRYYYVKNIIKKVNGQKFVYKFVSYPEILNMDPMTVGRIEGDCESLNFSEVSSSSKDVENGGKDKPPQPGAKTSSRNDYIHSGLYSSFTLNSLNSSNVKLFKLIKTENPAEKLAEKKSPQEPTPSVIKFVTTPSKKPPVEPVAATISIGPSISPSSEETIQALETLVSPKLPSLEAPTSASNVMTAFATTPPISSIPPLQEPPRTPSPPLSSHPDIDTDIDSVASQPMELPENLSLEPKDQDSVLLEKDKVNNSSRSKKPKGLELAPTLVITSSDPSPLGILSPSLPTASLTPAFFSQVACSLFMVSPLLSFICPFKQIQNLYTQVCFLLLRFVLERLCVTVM
Summary of the method: as §1

[6] = biological target: T4, ELF3 (Homo sapiens, UniProt P78545 1-371)
T4 sequence: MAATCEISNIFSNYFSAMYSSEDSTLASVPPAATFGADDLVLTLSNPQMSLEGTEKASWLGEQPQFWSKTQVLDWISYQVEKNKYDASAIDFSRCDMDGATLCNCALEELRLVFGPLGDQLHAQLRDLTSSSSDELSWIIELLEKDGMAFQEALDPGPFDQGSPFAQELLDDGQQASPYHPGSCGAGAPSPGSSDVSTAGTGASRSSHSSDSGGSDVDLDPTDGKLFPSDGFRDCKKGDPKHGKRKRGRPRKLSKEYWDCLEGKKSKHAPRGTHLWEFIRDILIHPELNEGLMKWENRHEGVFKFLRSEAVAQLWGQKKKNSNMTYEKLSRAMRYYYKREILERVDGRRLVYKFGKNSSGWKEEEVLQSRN
Summary of the method: as §1

[7] = biological target: ETV1 (Homo sapiens, UniProt P50549 1-477)
Sequence of ETV1 (P50549 whole entry): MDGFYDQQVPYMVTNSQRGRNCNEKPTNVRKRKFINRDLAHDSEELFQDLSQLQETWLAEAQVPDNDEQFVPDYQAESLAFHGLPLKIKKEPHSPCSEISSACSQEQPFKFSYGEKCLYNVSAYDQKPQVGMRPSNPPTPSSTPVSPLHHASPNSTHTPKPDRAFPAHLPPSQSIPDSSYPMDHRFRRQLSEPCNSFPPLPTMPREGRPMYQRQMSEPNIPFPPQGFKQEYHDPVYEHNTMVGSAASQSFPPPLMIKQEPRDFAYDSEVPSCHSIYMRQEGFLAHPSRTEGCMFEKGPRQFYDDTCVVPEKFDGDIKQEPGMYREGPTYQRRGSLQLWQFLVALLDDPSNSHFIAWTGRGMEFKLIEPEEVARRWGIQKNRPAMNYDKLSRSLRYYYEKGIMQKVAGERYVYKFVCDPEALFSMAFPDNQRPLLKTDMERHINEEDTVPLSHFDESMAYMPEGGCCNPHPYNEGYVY
Summary of the method: as §1

[8] = biological target: T5, ERF (Homo sapiens, UniProt P50548 1-548)
T5 sequence: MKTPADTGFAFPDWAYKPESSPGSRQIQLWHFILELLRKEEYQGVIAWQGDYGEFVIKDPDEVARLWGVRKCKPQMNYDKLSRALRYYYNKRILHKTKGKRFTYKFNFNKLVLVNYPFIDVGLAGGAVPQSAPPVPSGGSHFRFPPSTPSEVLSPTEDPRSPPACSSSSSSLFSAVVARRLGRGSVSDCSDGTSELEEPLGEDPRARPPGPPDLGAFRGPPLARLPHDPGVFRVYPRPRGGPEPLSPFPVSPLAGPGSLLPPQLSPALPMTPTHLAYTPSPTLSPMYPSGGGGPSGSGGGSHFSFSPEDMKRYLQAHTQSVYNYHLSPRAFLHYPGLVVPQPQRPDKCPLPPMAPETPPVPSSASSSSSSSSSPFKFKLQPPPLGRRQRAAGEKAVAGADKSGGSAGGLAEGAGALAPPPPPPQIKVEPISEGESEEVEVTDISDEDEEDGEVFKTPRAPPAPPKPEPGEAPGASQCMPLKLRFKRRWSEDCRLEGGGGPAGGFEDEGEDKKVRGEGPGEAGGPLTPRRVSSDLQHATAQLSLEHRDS
Summary of the method: as §1

[9] = biological target: T6, ETV3L (Homo sapiens, UniProt Q6ZN32 1-361)
T6 sequence: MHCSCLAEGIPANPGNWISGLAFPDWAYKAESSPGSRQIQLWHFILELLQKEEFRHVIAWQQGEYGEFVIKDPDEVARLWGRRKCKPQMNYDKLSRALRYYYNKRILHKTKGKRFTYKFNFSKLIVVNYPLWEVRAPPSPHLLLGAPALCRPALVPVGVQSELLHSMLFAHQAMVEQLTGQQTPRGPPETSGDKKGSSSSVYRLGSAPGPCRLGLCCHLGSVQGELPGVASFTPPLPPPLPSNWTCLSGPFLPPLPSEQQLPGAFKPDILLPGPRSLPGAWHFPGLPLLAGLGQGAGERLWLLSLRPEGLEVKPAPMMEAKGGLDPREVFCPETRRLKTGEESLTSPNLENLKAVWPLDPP
Summary of the method: as §1

[10] = biological target: T7, ETS2 (Homo sapiens, UniProt P15036 1-469)
T7 sequence: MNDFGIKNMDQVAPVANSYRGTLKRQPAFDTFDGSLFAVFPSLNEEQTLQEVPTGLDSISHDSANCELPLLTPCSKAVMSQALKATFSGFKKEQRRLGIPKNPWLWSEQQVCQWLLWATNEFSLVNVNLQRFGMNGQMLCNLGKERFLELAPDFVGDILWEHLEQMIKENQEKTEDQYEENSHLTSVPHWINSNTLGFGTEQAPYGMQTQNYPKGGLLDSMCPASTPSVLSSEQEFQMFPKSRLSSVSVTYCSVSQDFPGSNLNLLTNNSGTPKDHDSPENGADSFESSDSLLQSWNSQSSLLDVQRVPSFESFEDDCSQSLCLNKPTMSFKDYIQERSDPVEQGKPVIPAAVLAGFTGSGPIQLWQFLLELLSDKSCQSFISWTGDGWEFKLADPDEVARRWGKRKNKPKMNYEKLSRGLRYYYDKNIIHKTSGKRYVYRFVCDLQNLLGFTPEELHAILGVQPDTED
Summary of the method: as §1

[11] = biological target: T8, SPDEF (Homo sapiens, UniProt O95238 1-335)
T8 sequence: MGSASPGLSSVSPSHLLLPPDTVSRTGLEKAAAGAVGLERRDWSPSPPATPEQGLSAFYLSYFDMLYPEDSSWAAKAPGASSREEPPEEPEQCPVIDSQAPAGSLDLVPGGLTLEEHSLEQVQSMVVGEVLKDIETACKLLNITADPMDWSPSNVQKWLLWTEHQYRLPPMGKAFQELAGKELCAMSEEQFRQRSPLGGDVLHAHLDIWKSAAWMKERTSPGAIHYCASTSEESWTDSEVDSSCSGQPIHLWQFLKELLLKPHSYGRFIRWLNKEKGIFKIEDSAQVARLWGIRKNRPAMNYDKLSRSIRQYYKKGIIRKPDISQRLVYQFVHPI
Summary of the method: as §1

[12] = biological target: T9, ETV7 (Homo sapiens, UniProt Q9Y603 1-341)
T9 sequence: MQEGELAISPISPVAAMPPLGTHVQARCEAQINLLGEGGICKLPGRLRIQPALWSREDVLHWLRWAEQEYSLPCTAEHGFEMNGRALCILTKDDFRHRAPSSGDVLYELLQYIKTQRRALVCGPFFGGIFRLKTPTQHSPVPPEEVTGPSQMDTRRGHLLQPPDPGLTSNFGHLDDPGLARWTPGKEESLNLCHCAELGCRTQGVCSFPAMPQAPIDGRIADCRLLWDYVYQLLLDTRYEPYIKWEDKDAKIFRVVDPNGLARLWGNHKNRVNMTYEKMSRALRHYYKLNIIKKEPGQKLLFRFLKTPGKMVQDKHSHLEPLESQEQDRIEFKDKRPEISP
Summary of the method: as §1

[13] = biological target: T10, ELF5 (Homo sapiens, UniProt Q9UKW6-2 1-255)
T10 sequence: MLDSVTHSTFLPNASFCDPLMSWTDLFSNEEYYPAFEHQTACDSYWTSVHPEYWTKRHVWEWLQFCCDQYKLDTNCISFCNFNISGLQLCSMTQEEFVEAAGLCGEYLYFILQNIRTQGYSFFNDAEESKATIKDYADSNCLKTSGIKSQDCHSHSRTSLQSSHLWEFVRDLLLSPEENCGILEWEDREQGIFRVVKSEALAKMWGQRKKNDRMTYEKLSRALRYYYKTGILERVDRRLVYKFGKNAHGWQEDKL
Summary of the method: as §1

[14] = biological target: T11, ETV3 (Homo sapiens, UniProt P41162-2 1-143)
T11 sequence: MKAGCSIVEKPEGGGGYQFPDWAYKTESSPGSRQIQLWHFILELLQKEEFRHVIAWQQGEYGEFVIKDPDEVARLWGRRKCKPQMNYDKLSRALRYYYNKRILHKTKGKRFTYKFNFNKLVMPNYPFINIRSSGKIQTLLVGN
Summary of the method: as §1

[15] = biological target: ETV6 (Homo sapiens, UniProt P41212 1-452)
Sequence of ETV6 (P41212 whole entry): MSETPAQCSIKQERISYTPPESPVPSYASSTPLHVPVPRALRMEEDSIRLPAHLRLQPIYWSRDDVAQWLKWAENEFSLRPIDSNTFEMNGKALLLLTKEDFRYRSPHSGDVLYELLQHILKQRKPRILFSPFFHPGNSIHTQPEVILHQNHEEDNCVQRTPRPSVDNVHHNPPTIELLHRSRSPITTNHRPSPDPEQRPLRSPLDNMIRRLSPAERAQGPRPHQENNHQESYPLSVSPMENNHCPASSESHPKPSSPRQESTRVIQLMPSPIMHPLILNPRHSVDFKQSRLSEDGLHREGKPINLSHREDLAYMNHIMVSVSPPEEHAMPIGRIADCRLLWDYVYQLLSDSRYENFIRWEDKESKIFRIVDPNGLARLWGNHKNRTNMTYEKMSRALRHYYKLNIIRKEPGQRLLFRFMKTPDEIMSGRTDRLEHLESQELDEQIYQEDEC
Summary of the method: as §1

[16] = biological target: CRX (Homo sapiens, UniProt O43186 1-299)
Sequence of CRX (O43186 whole entry): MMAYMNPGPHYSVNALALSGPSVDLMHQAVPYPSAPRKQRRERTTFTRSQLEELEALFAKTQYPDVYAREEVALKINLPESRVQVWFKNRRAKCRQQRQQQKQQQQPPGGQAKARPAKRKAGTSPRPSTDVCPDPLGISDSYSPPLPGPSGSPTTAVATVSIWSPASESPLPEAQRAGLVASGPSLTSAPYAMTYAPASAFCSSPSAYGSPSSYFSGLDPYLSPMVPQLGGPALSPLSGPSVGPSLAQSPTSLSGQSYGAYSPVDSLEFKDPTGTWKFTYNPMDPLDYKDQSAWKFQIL
Summary of the method: as §1

AAGTTG
binding signal [1]: 1.05 fold enrichment (6-mer frequency, TF over GST control)
binding signal [2]: 1.16 fold enrichment (6-mer frequency, TF over GST control)
binding signal [3]: 1.08 fold enrichment (6-mer frequency, TF over GST control)
binding signal [4]: 1.14 fold enrichment (6-mer frequency, TF over GST control)
binding signal [5]: 1.12 fold enrichment (6-mer frequency, TF over GST control)
binding signal [6]: 1.12 fold enrichment (6-mer frequency, TF over GST control)
binding signal [7]: 1.02 fold enrichment (6-mer frequency, TF over GST control)
binding signal [8]: 1.08 fold enrichment (6-mer frequency, TF over GST control)
binding signal [9]: 1.11 fold enrichment (6-mer frequency, TF over GST control)
binding signal [10]: 1.11 fold enrichment (6-mer frequency, TF over GST control)
binding signal [11]: 1.02 fold enrichment (6-mer frequency, TF over GST control)
binding signal [12]: 1.26 fold enrichment (6-mer frequency, TF over GST control)
binding signal [13]: 1.17 fold enrichment (6-mer frequency, TF over GST control)
binding signal [14]: 1.07 fold enrichment (6-mer frequency, TF over GST control)
binding signal [15]: 1.17 fold enrichment (6-mer frequency, TF over GST control)

ATGTTG
binding signal [1]: 1.21 fold enrichment (6-mer frequency, TF over GST control)
binding signal [2]: 1.3 fold enrichment (6-mer frequency, TF over GST control)
binding signal [3]: 1.1 fold enrichment (6-mer frequency, TF over GST control)
binding signal [4]: 1.2 fold enrichment (6-mer frequency, TF over GST control)
binding signal [5]: 1.25 fold enrichment (6-mer frequency, TF over GST control)
binding signal [6]: 1.11 fold enrichment (6-mer frequency, TF over GST control)
binding signal [16]: 1.04 fold enrichment (6-mer frequency, TF over GST control)
binding signal [7]: 1.32 fold enrichment (6-mer frequency, TF over GST control)
binding signal [8]: 1.24 fold enrichment (6-mer frequency, TF over GST control)
binding signal [9]: 1.23 fold enrichment (6-mer frequency, TF over GST control)
binding signal [10]: 1.22 fold enrichment (6-mer frequency, TF over GST control)
binding signal [11]: 1.31 fold enrichment (6-mer frequency, TF over GST control)
binding signal [12]: 1.43 fold enrichment (6-mer frequency, TF over GST control)
binding signal [13]: 1.15 fold enrichment (6-mer frequency, TF over GST control)
binding signal [14]: 1.33 fold enrichment (6-mer frequency, TF over GST control)
binding signal [15]: 1.22 fold enrichment (6-mer frequency, TF over GST control)
